Experimental data: PubChem BioAssay (NCI)
About 83,000 compounds went through this panel and 20% of them were active in at least one assay; those are over-represented in the sample as a whole.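 Treatment: one concentration, 48 hours, 96-well format. Scoring: percent growth, with anything below 10 considered active.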 Values without a mark were called inactive. Calls of active or inactive are those of the source.

Tested on: HCT-116 colon
Assay: NCI-60 one-dose screen, 48 h (100 = growth as untreated, 0 = no growth, -100 = all killed)
Settings: 10 µM unless noted

Row | SMILES | growth
1 | O=C(/C=C/c1c(-c2ccc(Cl)cc2)nn(-c2ccccc2)c1C(F)(F)F)c1ccc(Cl)cc1 | 63.4%
2 | Cc1c(C)c([N+](=O)[O-])c(C)c([N+](=O)[O-])c1C | 105%
3 | CC(c1ccccc1)C(C(=O)c1ccccc1)c1ccccc1 (centres undefined) | 74.5%
4 | COc1cc(NC(=O)CSc2nc3ccc(C)cc3c(=O)n2Cc2ccccc2)cc(OC)c1OC | 43.4%
5 | CSc1nc2sc3cccc(Cl)c3n2c(=N)c1C#N | 101%
6 | CCN(c1ccccc1)S(=O)(=O)c1cc([N+](=O)[O-])ccc1Cl | 24.6%
7 | COC1=CC(=O)c2ccccc2C1=O | 29.9%
8 | COC(=O)c1ccc2c(c1)[n+](=O)c(C(C)=O)c(C(F)(F)F)n2[O-] | -98% (active)
9 | COc1cc(/C=C/C(=O)c2nc3cc(F)ccc3nc2C)cc(OC)c1OC | 44.5%
10 | COc1ccc(/C=C/C(=O)Nc2cc(/C=C\c3cc(OC)c(OC)c(OC)c3)cc(OC)c2OC)cc1OC | 19.2%
11 | N#C/C(=C\c1cccc(C#N)c1)c1ccccc1 | 94.2%
12 | C[C@H]1[C@H]2[C@H]3CC[C@@H]4[C@@]5(C)CC[C@H](O)C(C)(C)[C@@H]5CC[C@@]4(C)[C@]3(C)CC[C@]23CO[C@]1(C)[C@@H](C(=O)/C=C\c1ccco1)C3 | 100%
13 | Cc1ncc(C(=O)Nc2ccc(CN3CCN(C)CC3)c(C(F)(F)F)c2)cc1C#Cc1cnc(N)cc1C#N | -71.5% (active)
14 | Cc1ccc(-n2nc3c(c(C#N)c2=O)CC(c2ccccc2[N+](=O)[O-])C([N+](=O)[O-])=C3O)cc1 (centres undefined) | 86.9%
